# Source: PubChem BioAssay (NCATS)
# Results filed as inconclusive are left out. Values without a mark were called inactive. Calls of active or inactive are those of the source. Unless noted, calls come from the whole dose curve; as a rule, active = well fitted curve in the direction sought with a large enough effect; inconclusive = small, poorly fitted or top-dose-only effect, or another doubt; inactive = no such curve, though single readings can be large; an effect the other way counts as inactive or inconclusive.
# Test: Confirmatory qHTS for small molecule stabilizers of the endoplasmic reticulum resident proteome: Secreted ER Calcium Modulated Protein (SERCaMP) assay (AID 1508628); note: nearly all actives have a fitted effect of over 40% in size;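 for activity change, negative = decrease: SH-SY5Y cells given compound 16 h then thapsigargin 100 nM for 4 h; % is set by controls: 0 for no effect and ±100 for the full control effect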
# Settings: SERCaMP secreted luciferase ER calcium/proteostasis reporter; series mostly up to 76.3 µM; activity change, negative = decrease: at the top concentration
# Summary of the method: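 We seeded SH-SY5Y-GLuc-SERCaMP cells, added compounds (three concentrations in the primary run, eleven up to 76.6 uM in confirmation), incubated 16 h, depleted ER calcium with thapsigargin, and read luciferase 4 h later.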
# Potency is the fitted concentration of half-maximal effect.
Compound,Potency,"activity change, negative = decrease"
CC(C)(C)[C@]1(O)CCN2C[C@H]3c4ccccc4CCc4cccc(c43)[C@@H]2C1,12.6 µM (active),–
O=c1cc(CO)occ1O,–,3.4%
CNCCC(Oc1ccc(C(F)(F)F)cc1)c1ccccc1 (centres undefined),–,272%
CN1CCN(C2Cc3ccccc3Sc3ccc(Cl)cc32)CC1 (centres undefined),17.8 µM (active),–
CN(C)CCC=C1c2ccccc2CCc2ccccc21,–,-41%
CNCCCC1c2ccccc2C=Cc2ccccc21,–,131%
Cc1cc2nc3c(=O)[nH]c(=O)nc-3n(C[C@H](O)[C@H](O)[C@H](O)CO)c2cc1C,–,-11.8% [at 38.8 µM]
Cc1c(O)cccc1C(=O)N[C@@H](CSc1ccccc1)[C@H](O)CN1C[C@H]2CCCC[C@H]2C[C@H]1C(=O)NC(C)(C)C,11.2 µM (active),–
CN1CCCCC1CCN1c2ccccc2Sc2ccc(S(C)=O)cc21 (centres undefined),12.6 µM (active),–
CC(=O)c1ccc2c(c1)N(CCCN(C)C)c1ccccc1S2,25.1 µM (active),–
CCN(CC)CCOC(=O)C1(C2CCCCC2)CCCCC1,–,-24.9%
C=CCn1c(=O)n([C@@H]2O[C@H](CO)[C@@H](O)[C@H]2O)c2nc(N)[nH]c(=O)c21,–,14.1%

# Test: Cell Viability qHTS for small molecule stabilizers of the endoplasmic reticulum resident proteome (AID 1508629);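 note: compound exposure about 46 h in total before the viability read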;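 for max response: human SH-SY5Y neuroblastoma cells carrying the GLuc-SERCaMP reporter; % is set by controls: 0 for no effect and ±100 for the full control effect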
# Settings: cell viability counter-screen, 100 nM thapsigargin for final 4 h
Compound,max response [%],Potency
CC(C)(C)[C@]1(O)CCN2C[C@H]3c4ccccc4CCc4cccc(c43)[C@@H]2C1,16.4,–
O=c1cc(CO)occ1O,8.05,–
CNCCC(Oc1ccc(C(F)(F)F)cc1)c1ccccc1 (centres undefined),–,25.1 µM (active)
O=C1N=C(O)CN1/N=C/c1ccc(-c2ccc([N+](=O)[O-])cc2)o1,30.6,–
Cc1cc2nc3c(=O)[nH]c(=O)nc-3n(C[C@H](O)[C@H](O)[C@H](O)CO)c2cc1C,11.4,–
Cc1c(O)cccc1C(=O)N[C@@H](CSc1ccccc1)[C@H](O)CN1C[C@H]2CCCC[C@H]2C[C@H]1C(=O)NC(C)(C)C,7.19,–
CN1CCCCC1CCN1c2ccccc2Sc2ccc(S(C)=O)cc21 (centres undefined),-1.8,–
CC(=O)c1ccc2c(c1)N(CCCN(C)C)c1ccccc1S2,-6.13,–
COc1cc(C)c(Cc2cnc(N)nc2N)cc1OC,8.8,–
CCN(CC)CCOC(=O)C1(C2CCCCC2)CCCCC1,-2.82,–

# Test: Primary qHTS for small molecule stabilizers of the endoplasmic reticulum resident proteome: Secreted ER Calcium Modulated Protein (SERCaMP) assay (AID 1508630); for activity change, negative = inhibition: % is set by controls: 0 for no effect and ±100 for the full control effect
# Settings: SH-SY5Y GLuc-SERCaMP (Gaussia luciferase released on ER calcium loss) secretion, thapsigargin, luminescence; series mostly up to 38.4 µM; activity change, negative = inhibition: at the top concentration
# Summary of the method: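 GLuc-SERCaMP-expressing SH-SY5Y cells, pretreated 16 h with compound, are challenged with thapsigargin to empty ER calcium stores; after 4 h, coelenterazine is added directly to the medium and luminescence is imaged.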
Compound,"activity change, negative = inhibition",Potency
C[C@@H]1C[C@H]2[C@@H]3C[C@H](F)C4=CC(=O)C=C[C@]4(C)[C@@]3(F)[C@@H](O)C[C@]2(C)[C@@]1(O)C(=O)CO,13.2%,–
C[C@@H]1CC[C@@]2(OC1)O[C@H]1C[C@H]3[C@@H]4CC[C@H]5C[C@@H](O)CC[C@]5(C)[C@H]4CC(=O)[C@]3(C)[C@H]1[C@@H]2C,-13.5% [at 3.88 µM],–
O=C1NS(=O)(=O)c2ccccc21,-25.2%,–
CC1(C)Oc2ccc(C#N)cc2[C@@H](N2CCCC2=O)[C@@H]1O,–,inactive
O=C(O)[C@@H]1CSCN1,-18.8%,–
CCN(CC)CCNC(=O)c1cc(Cl)c(N)cc1OC,–,inactive
Nc1ccc(S(=O)(=O)Nc2ccc(Cl)nn2)cc1,-16%,–
CNCCC(Oc1ccc(C(F)(F)F)cc1)c1ccccc1 (centres undefined),41.5%,–
NC(=O)N/N=C/c1ccc([N+](=O)[O-])o1,–,inactive
CN(N=O)C(=O)N[C@@H]1[C@@H](O)[C@H](O)[C@@H](CO)O[C@@H]1O,-16.4%,–
CNC(=O)Oc1ccc2c(c1)[C@]1(C)CCN(C)[C@@H]1N2C,22.2%,–
c1ccc2c(CC3=NCCN3)cccc2c1,–,inactive
O=C1N=C(O)CN1/N=C/c1ccc(-c2ccc([N+](=O)[O-])cc2)o1,–,14.1 µM (active)
O=c1[nH]c(=O)c2[nH]c(=O)[nH]c2[nH]1,-1.24% [at 7.35 µM],–
OCc1cc(C(O)CNCCCCCCOCCCCc2ccccc2)ccc1O (centres undefined),3.83%,–
C[C@H](N)[C@H](O)c1cccc(O)c1,-18.1%,–
C=Cc1c(C)c2cc3[nH]c(cc4nc(cc5nc(cc1[nH]2)C(C)=C5CCC(=O)O)C(CCC(=O)O)=C4C)c(C)c3C=C,–,inactive
CC(C)C(=O)c1c(C(C)C)nn2ccccc12,–,inactive
CCN(CC)CCOC(=O)C1(C2CCCCC2)CCCCC1,–,inactive
Cc1cc(CC(=O)O)n(C)c1C(=O)c1ccc(Cl)cc1,-27.3%,–
OCC(O)CN1CCN(c2ccccc2)CC1 (centres undefined),6.77%,–
CC(=O)NC(Cc1ccccc1)C(=O)O (centres undefined),-16%,–

# Test: A High-Content qHTS Against Drug Library for the Identification of Small Molecules that Inhibit DYT1 Early Onset Primary Dystonia-Associated Cell Pathology (AID 1645839; calls by dose curve)
# Settings: HEK293 Flp-In EGFP-delE TorsinA, punctate imaging, 48 h; series mostly up to 46.1 µM; % pathology change, negative = correction: at the top concentration
# Summary of the method: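 Flp-In T-REx 293 cells with tetracycline-inducible EGFP-delE hTOR1A (WT EGFP-hTOR1A as reference), 800 cells/well; compound added with tetracycline, 48 h at 37 C. Fixed, permeabilized cells imaged; %pathology (punctate TorsinA) primary, cell count counterscreen.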
Compound,"% pathology change, negative = correction",Potency
C[C@@H]1C[C@H]2[C@@H]3C[C@H](F)C4=CC(=O)C=C[C@]4(C)[C@@]3(F)[C@@H](O)C[C@]2(C)[C@@]1(O)C(=O)CO,-24.3%,–
C[C@@H]1CC[C@@]2(OC1)O[C@H]1C[C@H]3[C@@H]4CC[C@H]5C[C@@H](O)CC[C@]5(C)[C@H]4CC(=O)[C@]3(C)[C@H]1[C@@H]2C,-10% [at 4.63 µM],–
O=C1NS(=O)(=O)c2ccccc21,-14.7%,–
O=c1cc(CO)occ1O,6.58%,–
CC1(C)Oc2ccc(C#N)cc2[C@@H](N2CCCC2=O)[C@@H]1O,18.4%,–
O=C(O)[C@@H]1CSCN1,13.9%,–
CCN(CC)CCNC(=O)c1cc(Cl)c(N)cc1OC,0%,–
Nc1ccc(S(=O)(=O)Nc2ccc(Cl)nn2)cc1,-0.381%,–
CNCCC(Oc1ccc(C(F)(F)F)cc1)c1ccccc1 (centres undefined),–,12.6 µM (active)
NC(=O)N/N=C/c1ccc([N+](=O)[O-])o1,–,inactive
CN(N=O)C(=O)N[C@@H]1[C@@H](O)[C@H](O)[C@@H](CO)O[C@@H]1O,4.86%,–
CNC(=O)Oc1ccc2c(c1)[C@]1(C)CCN(C)[C@@H]1N2C,0.349%,–
c1ccc2c(CC3=NCCN3)cccc2c1,0.0232%,–
O=C1N=C(O)CN1/N=C/c1ccc(-c2ccc([N+](=O)[O-])cc2)o1,-1.51%,–
O=c1[nH]c(=O)c2[nH]c(=O)[nH]c2[nH]1,7.44% [at 9.22 µM],–
C[C@H](N)[C@H](O)c1cccc(O)c1,-18.6%,–
Cc1cc2nc3c(=O)[nH]c(=O)nc-3n(C[C@H](O)[C@H](O)[C@H](O)CO)c2cc1C,20.5% [at 19.1 µM],–
C=Cc1c(C)c2cc3[nH]c(cc4nc(cc5nc(cc1[nH]2)C(C)=C5CCC(=O)O)C(CCC(=O)O)=C4C)c(C)c3C=C,15.7%,–
CC(C)C(=O)c1c(C(C)C)nn2ccccc12,2.17%,–
COc1cc(C)c(Cc2cnc(N)nc2N)cc1OC,0.854%,–
CCN(CC)CCOC(=O)C1(C2CCCCC2)CCCCC1,8.79%,–
C=CCn1c(=O)n([C@@H]2O[C@H](CO)[C@@H](O)[C@H]2O)c2nc(N)[nH]c(=O)c21,14.7%,–
Cc1cc(CC(=O)O)n(C)c1C(=O)c1ccc(Cl)cc1,18.8%,–
OCC(O)CN1CCN(c2ccccc2)CC1 (centres undefined),-2.18%,–
CC(=O)NC(Cc1ccccc1)C(=O)O (centres undefined),-2.99%,–
